Measurements from PubChem BioAssay (Tox21).
Inconclusive results are not listed. Calls of active or inactive are those of the source. Calls follow the shape of the dose curve; as a rule, active = well fitted curve in the direction sought with a large enough effect in the repeat runs; inconclusive = weak or mixed curves; inactive = no such curve, though single readings can be large; an effect the other way counts as inactive or inconclusive. Non-standard residues stand in square brackets, D forms with d. Residues, ends and D or L forms follow the SMILES beside them. *: point of attachment. Sta = CC(C)C[C@H](N)[C@@H](O)CC(=O)O; Isovaleryl = CC(C)CC(=O)*

Columns and labels:
[1] = molecular target: Nuclear receptor subfamily 1 group I member 2 (Homo sapiens) (UniProt O75469); experiment: CYP3A4 induction through human pregnane X receptor (PXR) by small molecules, qHTS assay (AID 1346984); also: nearly all actives have a fitted effect of over 40% in size
Outline: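 Cells (DPX-2; HepG2 with PXR element plus CYP3A4-promoter luciferase) settled 5hr, then were treated 24hr at 37C. A 3hr, 3uM-final Luciferin-IPA step preceded luminescence measurement with One-Glo.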

[2] = molecular target: Nuclear receptor subfamily 1 group I member 2 (Homo sapiens) (UniProt O75469); experiment: Human pregnane X receptor (PXR) activation by small molecules, qHTS assay (AID 1346985); also: nearly all actives have a fitted effect of over 40% in size
Outline: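 DPX-2 cells (HepG2 co-transfected with a PXR response element and a CYP3A4-promoter luciferase construct) were seeded at 2,000 per well, rested 5 hr at 37C, then exposed to DMSO-dissolved compounds for 24 hr. Activation was read as luciferase luminescence.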

[3] = molecular target: Cytochrome P450 2D6 (Homo sapiens) (UniProt P10635); experiment: Cytochrome P450 Family 2 Subfamily D Member 6 (CYP2D6) small molecule antagonists: luciferase reporter qHTS assay (AID 1671196); also: series mostly up to about 120 µM; nearly all actives have a fitted effect of over 50% in size
Outline: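 Room-temperature luminescent CYP2D6 activity assay: compound preincubated 10 min with enzyme–substrate mix, NADPH-initiated reaction 1 h, detection reagent 20 min before reading.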

[4] = molecular target: Cytochrome P450 2C9 (Homo sapiens) (UniProt P11712); experiment: Cytochrome P450 Family 2 Subfamily C Member 9 (CYP2C9) small molecule antagonists: luciferase reporter qHTS assay (AID 1671198); also: nearly all actives have a fitted effect of over 50% in size; also: potency is read from the fitted curve at half-maximal effect; as to activity change, negative = inhibition: series mostly up to about 120 µM
Outline: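 CYP2C9 activity was measured with a P450-Glo proluciferin substrate. Enzyme–substrate mix was held with compound for 10 min at room temperature, then NADPH regeneration solution was added for 1 h at 37C. Luciferin product was read as luminescence.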

[5] = molecular target: Cytochrome P450 1A2 (Homo sapiens) (UniProt P05177); experiment: Cytochrome P450 Family 1 Subfamily A Member 2 (CYP1A2) small molecule antagonists: luciferase reporter qHTS assay (AID 1671199); also: nearly all actives have a fitted effect of over 50% in size; also: potency is read from the fitted curve at half-maximal effect; as to activity change, negative = inhibition: series mostly up to about 120 µM
Outline: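 Room-temperature CYP1A2 reaction with proluciferin substrate: compounds added from DMSO, 10 min preincubation, NADPH regeneration for 1 h. Luciferin detection reagent then added; luminescence recorded as RLU.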

[6] = molecular target: Voltage-gated inwardly rectifying potassium channel KCNH2 (Homo sapiens) (UniProt Q12809); experiment: Human Ether-a-go-go-Related Gene (hERG) channel small molecule antagonists: fluorescence cell-based qHTS assay (AID 1671200);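 also: hERG-expressing U2OS cells given a thallium stimulus after FluxOR II dye loading; series mostly up to about 77 µM; nearly all actives have a fitted effect of over 50% in size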
Outline: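 Kinetic two-minute fluorescence traces, sampled at 1 s, were collected following thallium stimulus of U2OS cells (1000 per well) that had been cultured overnight at 37 C and loaded with FluxOR II.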

[7] = molecular target: Cytochrome P450 3A4 (Homo sapiens) (UniProt P08684); experiment: Cytochrome P450 Family 3 Subfamily A Member 4 (CYP3A4) small molecule antagonists: luciferase reporter qHTS assay (AID 1671201)
Outline: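 Proluciferin-to-luciferin conversion by CYP3A4, NADPH-regenerated, 1 h RT; luminescence read as RLU. Ketoconazole as control.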

[8] = molecular target: Cytochrome P450 2C19 (Homo sapiens) (UniProt P33261); experiment: Cytochrome P450 Family 2 Subfamily C Member 19 (CYP2C19) small molecule antagonists: luciferase reporter qHTS assay (AID 1671197); also: nearly all actives have a fitted effect of over 65% in size; also: potency is read from the fitted curve at half-maximal effect; as to activity change, negative = inhibition: series mostly up to about 120 µM
Outline: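 First, compounds are pinned into enzyme-substrate mix and held 10 min at room temperature. Second, NADPH regeneration solution is added and plates incubate 1 h at 37C. Third, detection reagent is added and luminescence read after 20 min.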
% is scaled to controls: 0 for no effect and ±100 for the full control effect.

Sequence of Cytochrome P450 2D6 (Homo sapiens) (P10635 whole entry, looked up): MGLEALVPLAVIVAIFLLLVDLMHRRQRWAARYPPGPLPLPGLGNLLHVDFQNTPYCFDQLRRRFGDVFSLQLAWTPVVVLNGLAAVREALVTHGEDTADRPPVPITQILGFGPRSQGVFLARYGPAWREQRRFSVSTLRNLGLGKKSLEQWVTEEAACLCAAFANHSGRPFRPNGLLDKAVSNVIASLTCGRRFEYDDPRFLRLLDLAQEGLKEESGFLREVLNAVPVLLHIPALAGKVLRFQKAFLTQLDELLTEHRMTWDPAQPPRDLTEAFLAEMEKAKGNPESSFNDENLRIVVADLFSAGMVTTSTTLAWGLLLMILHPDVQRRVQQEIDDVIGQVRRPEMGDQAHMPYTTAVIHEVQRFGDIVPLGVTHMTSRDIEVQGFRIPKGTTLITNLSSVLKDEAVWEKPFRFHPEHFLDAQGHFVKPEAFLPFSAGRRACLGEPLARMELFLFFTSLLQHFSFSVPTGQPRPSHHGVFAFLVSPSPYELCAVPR
Sequence of Cytochrome P450 1A2 (Homo sapiens) (P05177 whole entry, looked up): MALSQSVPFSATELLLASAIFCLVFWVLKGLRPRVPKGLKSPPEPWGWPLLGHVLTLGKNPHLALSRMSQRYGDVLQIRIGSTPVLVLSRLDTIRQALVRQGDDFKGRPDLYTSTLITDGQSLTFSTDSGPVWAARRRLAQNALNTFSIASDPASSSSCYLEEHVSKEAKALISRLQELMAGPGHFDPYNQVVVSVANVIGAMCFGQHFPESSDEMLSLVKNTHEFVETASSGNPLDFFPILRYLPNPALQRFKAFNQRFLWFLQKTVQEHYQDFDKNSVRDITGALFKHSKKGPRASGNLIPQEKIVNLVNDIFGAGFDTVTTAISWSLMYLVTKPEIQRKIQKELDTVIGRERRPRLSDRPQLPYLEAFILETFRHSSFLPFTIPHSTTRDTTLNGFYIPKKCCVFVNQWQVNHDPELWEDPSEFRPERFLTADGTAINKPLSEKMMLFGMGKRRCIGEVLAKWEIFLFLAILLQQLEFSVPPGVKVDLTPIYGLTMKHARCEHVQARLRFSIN
Sequence of Cytochrome P450 2C9 (Homo sapiens) (P11712 whole entry, looked up): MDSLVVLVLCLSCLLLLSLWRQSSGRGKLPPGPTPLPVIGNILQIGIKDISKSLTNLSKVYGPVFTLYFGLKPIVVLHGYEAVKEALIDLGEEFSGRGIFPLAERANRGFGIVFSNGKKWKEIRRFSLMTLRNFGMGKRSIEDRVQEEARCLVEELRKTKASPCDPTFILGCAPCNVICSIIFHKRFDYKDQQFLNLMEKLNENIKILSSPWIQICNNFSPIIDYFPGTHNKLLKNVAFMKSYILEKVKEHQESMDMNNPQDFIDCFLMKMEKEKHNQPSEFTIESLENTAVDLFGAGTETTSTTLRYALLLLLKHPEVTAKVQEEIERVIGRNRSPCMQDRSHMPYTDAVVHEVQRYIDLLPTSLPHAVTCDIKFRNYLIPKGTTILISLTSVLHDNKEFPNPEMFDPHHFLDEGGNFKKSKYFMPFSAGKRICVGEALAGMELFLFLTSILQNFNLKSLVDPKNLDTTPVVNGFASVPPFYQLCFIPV
Sequence of Cytochrome P450 2C19 (Homo sapiens) (P33261 whole entry, looked up): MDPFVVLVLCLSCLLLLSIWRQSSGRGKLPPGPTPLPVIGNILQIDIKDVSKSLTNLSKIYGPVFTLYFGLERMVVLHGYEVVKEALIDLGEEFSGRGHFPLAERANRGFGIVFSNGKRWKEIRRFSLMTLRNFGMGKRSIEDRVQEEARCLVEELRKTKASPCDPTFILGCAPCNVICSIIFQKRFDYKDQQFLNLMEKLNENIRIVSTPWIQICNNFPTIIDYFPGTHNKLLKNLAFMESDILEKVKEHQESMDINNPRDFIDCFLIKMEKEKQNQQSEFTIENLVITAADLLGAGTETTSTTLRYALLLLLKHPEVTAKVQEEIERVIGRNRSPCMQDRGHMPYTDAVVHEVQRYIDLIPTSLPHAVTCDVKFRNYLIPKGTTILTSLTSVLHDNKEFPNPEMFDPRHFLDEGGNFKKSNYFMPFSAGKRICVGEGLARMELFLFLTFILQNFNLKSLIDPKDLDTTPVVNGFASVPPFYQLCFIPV
Sequence of Cytochrome P450 3A4 (Homo sapiens) (P08684 whole entry, looked up): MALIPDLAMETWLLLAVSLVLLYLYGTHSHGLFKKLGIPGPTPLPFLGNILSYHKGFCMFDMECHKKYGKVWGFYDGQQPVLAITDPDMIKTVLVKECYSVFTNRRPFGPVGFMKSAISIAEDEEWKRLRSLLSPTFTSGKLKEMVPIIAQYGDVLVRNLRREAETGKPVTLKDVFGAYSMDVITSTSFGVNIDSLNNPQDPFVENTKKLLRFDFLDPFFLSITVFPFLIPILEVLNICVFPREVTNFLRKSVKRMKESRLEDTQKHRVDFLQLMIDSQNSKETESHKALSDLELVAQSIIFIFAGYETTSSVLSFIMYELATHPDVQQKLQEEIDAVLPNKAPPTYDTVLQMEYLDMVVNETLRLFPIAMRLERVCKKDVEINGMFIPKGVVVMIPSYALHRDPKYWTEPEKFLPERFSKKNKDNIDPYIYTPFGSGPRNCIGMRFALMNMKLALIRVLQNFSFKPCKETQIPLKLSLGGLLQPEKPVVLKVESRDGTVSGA
Sequence of Voltage-gated inwardly rectifying potassium channel KCNH2 (Homo sapiens) (Q12809 whole entry, looked up): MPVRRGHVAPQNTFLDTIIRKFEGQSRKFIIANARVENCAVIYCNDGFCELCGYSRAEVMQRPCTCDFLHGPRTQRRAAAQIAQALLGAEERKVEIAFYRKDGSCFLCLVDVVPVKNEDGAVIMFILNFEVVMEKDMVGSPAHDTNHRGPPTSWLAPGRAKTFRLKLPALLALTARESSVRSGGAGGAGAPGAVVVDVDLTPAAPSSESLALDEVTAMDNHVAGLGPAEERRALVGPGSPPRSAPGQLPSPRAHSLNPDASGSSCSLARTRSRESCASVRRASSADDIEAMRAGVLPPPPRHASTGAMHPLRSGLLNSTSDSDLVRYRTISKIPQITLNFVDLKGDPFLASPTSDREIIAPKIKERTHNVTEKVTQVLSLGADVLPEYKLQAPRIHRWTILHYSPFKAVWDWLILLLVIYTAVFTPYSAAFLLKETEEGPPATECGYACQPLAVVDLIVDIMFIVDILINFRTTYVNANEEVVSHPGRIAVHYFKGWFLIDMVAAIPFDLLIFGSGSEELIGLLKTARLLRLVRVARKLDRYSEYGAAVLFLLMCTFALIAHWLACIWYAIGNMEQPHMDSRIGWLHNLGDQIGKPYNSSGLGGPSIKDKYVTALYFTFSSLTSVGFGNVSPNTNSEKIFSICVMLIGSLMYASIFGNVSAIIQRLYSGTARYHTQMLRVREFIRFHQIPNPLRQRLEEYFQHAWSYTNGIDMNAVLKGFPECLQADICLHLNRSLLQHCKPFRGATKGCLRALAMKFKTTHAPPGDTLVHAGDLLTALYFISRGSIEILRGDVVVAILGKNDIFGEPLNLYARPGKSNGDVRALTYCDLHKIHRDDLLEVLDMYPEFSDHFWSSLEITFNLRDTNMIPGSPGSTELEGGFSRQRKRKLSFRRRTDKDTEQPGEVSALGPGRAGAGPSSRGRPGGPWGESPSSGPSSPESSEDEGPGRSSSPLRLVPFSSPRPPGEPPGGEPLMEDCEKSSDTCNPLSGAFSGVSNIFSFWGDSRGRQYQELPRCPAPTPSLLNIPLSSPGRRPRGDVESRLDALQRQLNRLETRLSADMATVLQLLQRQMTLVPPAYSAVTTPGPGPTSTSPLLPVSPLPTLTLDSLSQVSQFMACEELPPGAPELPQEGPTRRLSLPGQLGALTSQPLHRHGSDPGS

CCCCC(CC)CCC(CC(C)C)OS(=O)(=O)O (centres undefined)
inactive: outcome [1] | outcome [2] | Potency [3] | Potency [5] | Potency [6] | Potency [7]
active: Potency [4] 31.7 µM

C[C@@H](CN1CC(=O)NC(=O)C1)N1CC(=O)NC(=O)C1
inactive: outcome [1] | outcome [2] | Potency [3] | Potency [8] | Potency [4] | Potency [5] | Potency [6] | Potency [7]

CN(C)CCc1c[nH]c2ccc(C[C@H]3COC(=O)N3)cc12
inactive: outcome [1] | outcome [2] | Potency [8] | Potency [4] | Potency [5] | Potency [6] | Potency [7]

NS(=O)(=O)c1cc2c(cc1C(F)(F)F)NCNS2(=O)=O
inactive: outcome [1] | outcome [2] | Potency [3] | Potency [4] | Potency [5] | Potency [6]

CN1CCN(C(=O)C2CCCCC2)CC1
inactive: outcome [1] | outcome [2] | Potency [3] | Potency [4] | Potency [5] | Potency [6] | Potency [7]

N[C@H]1C(O)O[C@H](CO)[C@@H](O)[C@@H]1O (some centres undefined)
inactive: outcome [1] | outcome [2] | Potency [8] | Potency [4] | Potency [5] | Potency [6] | Potency [7]

CC(=O)OCC(=O)[C@@]1(O)CC[C@H]2[C@@H]3CCC4=CC(=O)C=C[C@]4(C)[C@H]3[C@@H](O)C[C@@]21C
inactive: outcome [1] | outcome [2] | Potency [3] | Potency [8] | Potency [4] | Potency [5] | Potency [6]

N=C(N)N1CCc2ccccc2C1
inactive: outcome [1] | outcome [2] | activity change, negative = inhibition [3] -15.2% [at 10.5 µM] | activity change, negative = inhibition [8] 22.1% [at 10.5 µM] | activity change, negative = inhibition [4] 6.48% [at 10.5 µM] | activity change, negative = inhibition [5] 0.421% [at 10.5 µM] | activity change, negative = inhibition [6] -6.17% [at 6.97 µM]

Cc1ccc(S(=O)(=O)NC(=O)NN2CC3CCCC3C2)cc1 (centres undefined)
inactive: outcome [1] | outcome [2] | Potency [3] | Potency [8] | Potency [4] | Potency [5] | Potency [6] | Potency [7]

COc1cc(OC)cc(OC)c1
inactive: outcome [1] | outcome [2] | Potency [3] | Potency [8] | Potency [4] | Potency [6] | Potency [7]
active: Potency [5] 17.4 µM

CC(C)(C)C(=O)NCCCC(=O)O
inactive: outcome [1] | outcome [2] | Potency [3] | Potency [8] | Potency [4] | Potency [5] | Potency [6] | Potency [7]

O=S(=O)(O)c1cc(I)c(O)c2ncccc12
inactive: outcome [1] | outcome [2] | Potency [3] | Potency [8] | Potency [5] | Potency [6] | Potency [7]

C[C@@H]1NC(=O)[C@@H](N)CNC(=O)[C@H](C2CCNC(N)=N2)NC(=O)/C(=C/NC(N)=O)NC(=O)[C@H](CNC(=O)C[C@@H](N)CCCN)NC1=O (some centres undefined)
inactive: outcome [1] | outcome [2] | activity change, negative = inhibition [3] -6.52% [at 0.435 µM] | activity change, negative = inhibition [4] 3.32% [at 0.435 µM] | activity change, negative = inhibition [5] 10.4% [at 0.435 µM] | activity change, negative = inhibition [6] 0.491% [at 0.29 µM] | activity change, negative = inhibition [7] 1.92% [at 0.435 µM]

COC(=O)N/N=C/c1c[n+]([O-])c2ccccc2[n+]1[O-]
inactive: outcome [1] | outcome [2] | Potency [8] | Potency [4] | Potency [5] | Potency [6] | Potency [7]

CC(C)OC(=O)C(C(=O)OC(C)C)=C1SC=CS1
inactive: outcome [1] | outcome [2] | Potency [3] | Potency [6] | Potency [7]
active: Potency [8] 34.7 µM | Potency [5] 13.8 µM

CCN1CCN(C(=O)N[C@@H](C(=O)N[C@@H]2C(=O)N3C(C(=O)O)=C(CSc4nnnn4C)CS[C@H]23)c2ccc(O)cc2)C(=O)C1=O
inactive: outcome [1] | outcome [2] | Potency [3] | Potency [8] | Potency [4] | Potency [5] | Potency [6] | Potency [7]

CNCCc1ccccn1
inactive: outcome [1] | outcome [2] | Potency [8] | Potency [4] | Potency [5] | Potency [6] | Potency [7]

O=P(O)(O)C(O)(Cc1cccnc1)P(=O)(O)O
inactive: outcome [1] | outcome [2] | Potency [3] | Potency [8] | Potency [4] | Potency [5] | Potency [6] | Potency [7]

CC[C@@]1(c2ccccc2)NC(=O)N(C)C1=O
inactive: outcome [1] | outcome [2] | Potency [4] | Potency [5] | Potency [6] | Potency [7]

CC(C)CC(=O)N[C@H](C(=O)N[C@H](C(=O)N[C@@H](CC(C)C)[C@@H](O)CC(=O)N[C@@H](C)C(=O)N[C@@H](CC(C)C)[C@@H](O)CC(=O)O)C(C)C)C(C)C (Isovaleryl-VV[Sta]A[Sta]-OH)
inactive: outcome [1] | outcome [2] | Potency [3] | Potency [8] | Potency [4] | Potency [6] | Potency [7]

O=C(CCBr)N1CCN(C(=O)CCBr)CC1
inactive: outcome [1] | outcome [2] | Potency [8] | Potency [4] | Potency [6] | Potency [7]

NCC1CCC(C(=O)Oc2ccc(CCC(=O)O)cc2)CC1 (centres undefined)
inactive: outcome [1] | outcome [2] | Potency [3] | Potency [8] | Potency [4] | Potency [5] | Potency [6] | Potency [7]

O=C(O)P(=O)(O)O
inactive: outcome [1] | outcome [2] | Potency [3] | Potency [8] | Potency [4] | Potency [5] | Potency [6] | Potency [7]

CN(C)CCC[C@@]1(c2ccc(F)cc2)OCc2cc(C#N)ccc21
inactive: outcome [1] | outcome [2] | Potency [8] | Potency [4] | Potency [5] | Potency [7]

C[C@H]1COc2c(C3(N)CC3)c(F)cc3c(=O)c(C(=O)O)cn1c23
inactive: outcome [1] | outcome [2] | Potency [3] | Potency [8] | Potency [5] | Potency [6] | Potency [7]
